# Target: AMP-activated protein kinase, AMPK (Homo sapiens) (UniProt P54646+O43741+P54619+Q9UGJ0+Q9Y478+Q13131+Q9UGI9)
# Experiment: AMP-dependent Kinase enzyme assay. An in vitro enzyme assay that detects ADP turnover that is directly proportional to AMPK activity. This uses naive AMPK that is activated during the assay with MK-8722
# Assay type: functional
# Parameters: scale not given: direction of the effect not stated beside the values
# Settings: 30 µM
row,Compound,Percent Effect
1,COC(=O)c1ccoc1CN(C)CC(=O)NC1CCS(=O)(=O)C1 (centres undefined),-0.853%
2,NC(=O)COc1ccc(CN2CCC(O)(CN3CCCCC3)C2)cc1Cl (centres undefined),2.63%
3,CC(C)c1ccc(CN2CCCC3(CC2)CN(C)C(=O)O3)cc1 (centres undefined),9.6%
4,CCc1cc(N2CCC(NCCc3ccccc3F)CC2)nc(C)n1,1.26%
5,COc1ccc(CC2(CO)CCN(c3cc(N)ncn3)CC2)cc1,8.25%
6,CC(O)CN1CCN(Cc2coc(-c3ccccc3)n2)CC1 (centres undefined),-7.2%
7,O=C(O)[C@H]1C[C@H](C(=O)NCc2ccncc2)CN(CCC(F)(F)F)C1,-2.07%
8,CC(C)N1CCC(CC(=O)NCc2cc(O)ncn2)CC1,-3.46%
9,O=C(CN1CC(c2nc(C3CC3)no2)C1)NCc1ccc(F)cc1,3.03%
10,CC(C)NC(=O)N1CCCCCC1C1CCN(c2ncccn2)CC1 (centres undefined),-6.91%
11,Cn1ccc(NC(=O)CN2CCN(C3CCCC3)C(=O)C2)n1,4.97%
12,COCC(=O)N1CCCC1(C(=O)N(C)C)c1cnccn1 (centres undefined),6.8%
13,CNC(=O)CNC(=O)NCc1cc2c(s1)CCC(C)(C)C2,-2.89%
14,O=c1[nH]c2ccc(S(=O)(=O)N(CCO)Cc3ccncc3)cc2[nH]1,15.8%
15,NC(=O)CNC(=O)c1cc(Cn2cnc3ccccc32)[nH]n1,-3.37%
16,CN1CCN(c2ccc(F)cc2NC(=O)NCc2ccon2)CC1,4.16%
17,O=C(NCc1cccnc1-n1cncn1)c1cc(Cl)ccn1,-11.1%
18,CC(C)(C)c1ccc(C(=O)C2CCCN(C(=O)CNS(C)(=O)=O)C2)cc1 (centres undefined),0.896%
19,CCOC(=O)C1(NC(=O)CCNc2cc(C)ccc2OC)CCCCC1,6.8%
20,Cc1cc(C2CCCN(Cc3nc(Cc4ccccc4)no3)C2)n[nH]1 (centres undefined),3.74%

row,Compound,Percent Effect
1,O=C(CCn1ccnc1)N1CC[C@H](Oc2ccc(F)cc2)[C@@H](O)CC1,20.9%
2,COc1cc(COCC2CCN(Cc3ccccn3)CC2)cc(OC)c1,-0.77%
3,CC(C)c1nc(C2CCCN2CCN2CCCCC2)no1 (centres undefined),-7.59%
4,O=S(=O)(NCCCn1cncn1)c1ccc2c(c1)CCCC2,6.33%
5,Cc1cc(C)c2cc(C(=O)N3CCNC(=O)C3)[nH]c2c1,1.52%
6,Cc1noc(C)c1-c1n[nH]c2c1CN(S(=O)(=O)c1cccs1)CC2,2.21%
7,Cc1cnn(CC2CCN(CC(O)Cn3cccn3)CC2)c1 (centres undefined),11.8%
8,CCOC(=O)C1(O)CCN(C(=O)Nc2cccc(CC)c2)CC1,-6.62%
9,CC(=O)NCCc1cc2nc(-c3ccncc3)ccn2n1,17.4%
10,CCc1ccc2nc(-c3cnn(C)c3)cc(C(=O)N3CCCC3)c2c1,7.23%
11,Cc1nc(CN(C)c2nccc(C(F)(F)F)n2)cs1,5.48%
12,NC(=O)C1CCN(CCCNC(=O)Nc2nncs2)CC1,1.35%
13,CN1C[C@H](c2ccccc2)[C@H]2CN(C(=O)Cc3ccc(O)cc3)CC[C@H]21,4.46%
14,COc1ccc(-c2cccc3c2OC(CN)C3)cc1F (centres undefined),0.444%
15,Cc1nonc1CN(C)c1nc(-c2ccco2)nc2c1CCN(C)CC2,4.86%
16,NC(=O)NC(CC(=O)N1CCc2sccc2C1)c1ccccc1F (centres undefined),3.63%
17,O=S(=O)(NCC1(c2cccs2)CCOCC1)c1cccnc1,-2.3%
18,Cc1ccc(N2CCCN(C(=O)CCCn3ccnc3C)CC2)nn1,-0.453%
19,CCOc1ccc(CN(C)C(=O)c2nc(N3CCCC3)ncc2Cl)cc1,-1.93%
